Assay results published in PubChem BioAssay (NCATS).
“And” between values parts separate entries of the source, which are not always exact repeats. Equal values may be shown once. Inconclusive results are not listed. The source made the active and inactive calls. Calls come from the whole dose curve; as a rule, active = well fitted curve in the direction sought with a large enough effect; inconclusive = small, poorly fitted or top-dose-only effect, or another doubt; inactive = no such curve, though single readings can be large; an effect the other way counts as inactive or inconclusive.

Assays:
[1] = molecular target: Cellular tumor antigen p53 (Homo sapiens) (UniProt P04637); experiment: Primary qHTS for small molecule compounds that upregulate eGFP-tagged delta133p53alpha (in N-terminal) cells. (AID 2060322); settings: NCI-H358 eGFP-delta133p53alpha fluorescence, 24 h; activation: active compounds read high;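 note: cells pre-induced with doxycycline then dosed without doxycycline; 0% = DMSO vehicle and 100% = reference activator; nearly all actives have a fitted effect of over 75% in size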
Cellular tumor antigen p53 (Homo sapiens), sequence (P04637 whole entry, looked up): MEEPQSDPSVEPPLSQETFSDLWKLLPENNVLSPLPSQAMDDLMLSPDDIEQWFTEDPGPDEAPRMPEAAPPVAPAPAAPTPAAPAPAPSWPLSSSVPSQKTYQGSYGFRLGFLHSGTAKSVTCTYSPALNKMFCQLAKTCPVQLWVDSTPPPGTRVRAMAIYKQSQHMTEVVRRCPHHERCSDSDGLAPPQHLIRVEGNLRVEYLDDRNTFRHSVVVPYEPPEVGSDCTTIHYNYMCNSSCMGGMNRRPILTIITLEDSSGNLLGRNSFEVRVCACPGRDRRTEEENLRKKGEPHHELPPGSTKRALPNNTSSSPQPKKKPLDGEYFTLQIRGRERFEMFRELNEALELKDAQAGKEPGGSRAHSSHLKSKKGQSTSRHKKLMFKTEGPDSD
How it was run: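 NCI-H358 cells pre-induced 24 h with 10 ng/ml doxycycline for eGFP-delta133p53alpha, plated dox-free and exposed 24 h at 37C to titrated compounds. Fixed, Hoechst-stained; gated GFP peak intensity by laser scanning cytometry, normalized to DMSO (0%) and 57.5 uM 5-azacytidine (100%).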

[2] = molecular target: Aldehyde dehydrogenase, mitochondrial (Homo sapiens) (UniProt P05091); experiment: qHTS for Inhibitors of the Aldehyde Dehydrogenase Family (ALDH2) Primary screen (AID 2061308); settings: ALDH2 enzyme inhibition qHTS, 1536-well; series mostly up to 56 µM;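 note: plate controls were vehicle for no effect and reference inhibitor for full effect; nearly all actives have a fitted effect of over 55% in size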
[3] = molecular target: Retinaldehyde dehydrogenase 3 (Homo sapiens) (UniProt P47895); experiment: qHTS for Inhibitors of the Aldehyde Dehydrogenase Family (ALDH1A3) Primary screen (AID 2061315); settings: ALDH inhibition qHTS; series mostly up to 56 µM;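 note: plate controls were DMSO vehicle for no effect and reference inhibitor for full effect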

CCNC(=O)Nc1ccc(-c2nc3c(c(N4CCOC[C@@H]4C)n2)CCN(c2ncccn2)C3)cc1
inactive: activation [1] -14.3% | Potency [2] | Potency [3]

CCC(C)/C=C(C)/C=C/C1=CC2=C(Cl)C(=O)C(C)(OC(C)=O)C(=O)C2=CN1C1CCCCN(C(CCC(N)=O)C(=O)O)C1=O (configuration not stated)
inactive: activation [1] 2.68% | Potency [2] | Potency [3]

CCCCS(=O)(=O)N[C@@H](Cc1ccc(OCCCCC2CCNCC2)cc1)C(=O)O
inactive: activation [1] -22% and 10.3% | Potency [2] | Potency [3]

CC(C)C(C#N)O[C@@H]1O[C@H](CO[C@@H]2O[C@@H](C)[C@H](O)[C@@H](O)[C@H]2O)[C@@H](O)[C@H](O)[C@H]1O (some centres not stated)
inactive: activation [1] -3.82% | Potency [2] | Potency [3]

COC(=O)C1=CO[C@@H](O[C@@H]2O[C@H](CO)[C@@H](O)[C@H](O)[C@H]2O)[C@@H]2C(CO)=CC[C@]12O
inactive: activation [1] 1.79% | Potency [2] | Potency [3]

CC(=O)OC1CC2C(C)(C)C(=O)C=CC2(C)C2CC(=O)C3=C(CCC3C3=CC(O)OC3=O)C12C (configuration not stated)
inactive: activation [1] -12.2% | Potency [2] | Potency [3]

CC(C)(O)c1ccc2c(c1)C(O)CC1C(C)(C(=O)O)CCCC21C (configuration not stated)
inactive: activation [1] 5.34% | Potency [2] | Potency [3]

CC(=O)O[C@@H]1C[C@@H](OC(C)=O)C(C)(C)/C=C/[C@H](C)[C@H](OC(C)=O)[C@@]2(O)C[C@H](C)[C@H](OC(=O)c3ccccc3)[C@@H]2/C=C/1C
inactive: activation [1] -3.82% | Potency [2] | Potency [3]

C=C(C)[C@@H]1CC[C@]2(C(=O)O)CC[C@]3(C)C(CCC4[C@]5(C)C(CC[C@]43C)C(C)(C)[C@@H](O)[C@@H]5C(=O)O)C12 (some centres not stated)
inactive: activation [1] -18.3% | Potency [2] | Potency [3]
